Source: ChEMBL document CHEMBL3988442, “University of Dundee, Small-Polar-MMV Screening Library” (2021)
For some assays here: Measured potencies and affinities stand elsewhere.

Assays:
Parameters in all cases: scale not given: direction of the effect not stated beside the values
[1] = biological target: Protein translocase subunit SecA (Escherichia coli (strain K12)) (UniProt P10408); test: Assay to Identify E. coli SecA ATPase Inhibitors; format: functional; conditions: 30 µM
[2] = biological target: T1, Ubiquitin-activating enzyme e1, putative (Leishmania donovani (strain BPK282A1)) (UniProt E9BSI1); test: Leishmania donovani Ubiquitin Activating Enzyme (LdE1); format: functional; conditions: 30 µM
T1 sequence (whole entry): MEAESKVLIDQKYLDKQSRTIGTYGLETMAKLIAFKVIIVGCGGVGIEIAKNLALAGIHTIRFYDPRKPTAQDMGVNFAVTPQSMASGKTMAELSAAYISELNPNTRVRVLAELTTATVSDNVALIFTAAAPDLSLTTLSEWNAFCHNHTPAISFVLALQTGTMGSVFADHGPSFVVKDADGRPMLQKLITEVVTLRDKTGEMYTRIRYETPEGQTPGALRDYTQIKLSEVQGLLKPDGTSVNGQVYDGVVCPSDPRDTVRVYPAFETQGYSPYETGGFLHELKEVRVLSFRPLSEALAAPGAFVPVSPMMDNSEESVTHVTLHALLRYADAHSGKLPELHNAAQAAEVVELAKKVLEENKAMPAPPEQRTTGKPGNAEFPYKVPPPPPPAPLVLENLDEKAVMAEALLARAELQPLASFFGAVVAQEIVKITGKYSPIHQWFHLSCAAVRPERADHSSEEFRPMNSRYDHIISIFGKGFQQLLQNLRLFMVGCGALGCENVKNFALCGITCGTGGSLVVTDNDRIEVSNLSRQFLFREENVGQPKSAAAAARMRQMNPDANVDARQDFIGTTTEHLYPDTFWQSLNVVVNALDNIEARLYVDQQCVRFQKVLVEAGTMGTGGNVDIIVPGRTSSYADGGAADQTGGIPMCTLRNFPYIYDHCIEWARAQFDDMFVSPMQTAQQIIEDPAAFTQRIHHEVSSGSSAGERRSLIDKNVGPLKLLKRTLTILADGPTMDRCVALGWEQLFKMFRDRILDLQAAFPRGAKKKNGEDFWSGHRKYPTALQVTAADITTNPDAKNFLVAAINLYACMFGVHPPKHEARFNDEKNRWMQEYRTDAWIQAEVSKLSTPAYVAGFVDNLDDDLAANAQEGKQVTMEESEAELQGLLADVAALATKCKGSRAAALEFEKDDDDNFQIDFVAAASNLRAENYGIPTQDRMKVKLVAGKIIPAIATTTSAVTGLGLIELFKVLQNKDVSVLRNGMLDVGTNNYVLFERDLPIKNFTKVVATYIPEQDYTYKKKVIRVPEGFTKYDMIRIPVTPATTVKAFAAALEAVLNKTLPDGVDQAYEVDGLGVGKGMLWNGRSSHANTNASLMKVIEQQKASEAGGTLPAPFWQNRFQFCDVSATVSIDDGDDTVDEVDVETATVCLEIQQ

[3] = biological target: AMP-activated protein kinase, AMPK (Homo sapiens) (UniProt P54646+O43741+P54619+Q9UGJ0+Q9Y478+Q13131+Q9UGI9); test: AMP-dependent Kinase enzyme assay. An in vitro enzyme assay that detects ADP turnover that is directly proportional to AMPK activity. This uses naive AMPK that is activated during the assay with MK-8722; format: functional; conditions: 30 µM
[4] = biological target: Sialic acid-binding Ig-like lectin 9 (Homo sapiens) (UniProt Q9Y336); test: Hs-Siglec9 ALPHAscreen SOP 20170721; conditions: 10 µM
Sialic acid-binding Ig-like lectin 9 (Homo sapiens), sequence (Q9Y336 whole entry): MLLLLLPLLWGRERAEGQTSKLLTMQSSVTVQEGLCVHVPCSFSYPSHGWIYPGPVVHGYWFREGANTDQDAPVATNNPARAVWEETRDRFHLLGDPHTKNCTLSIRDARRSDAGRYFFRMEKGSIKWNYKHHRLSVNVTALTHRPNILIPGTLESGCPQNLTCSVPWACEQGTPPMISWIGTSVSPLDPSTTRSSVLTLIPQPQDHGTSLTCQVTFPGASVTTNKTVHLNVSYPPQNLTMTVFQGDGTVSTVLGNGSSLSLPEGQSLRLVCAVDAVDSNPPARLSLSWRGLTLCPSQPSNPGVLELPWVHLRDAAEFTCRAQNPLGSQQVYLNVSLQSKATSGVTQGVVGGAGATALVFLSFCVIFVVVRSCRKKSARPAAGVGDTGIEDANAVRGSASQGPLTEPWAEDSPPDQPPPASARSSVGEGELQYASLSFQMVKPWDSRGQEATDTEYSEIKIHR

Trypanosoma cruzi = test: Trypanosoma cruzi phosphomannomutase and mannose-1-phosphate guanylyltransferase assay; format: functional; conditions: 10 µM
[5] = biological target: T2, Arginase-2, mitochondrial (Homo sapiens) (UniProt P78540); test: in vitro enzyme assay to detect the production of urea directly proportional to the activity of Arginase II; format: functional; conditions: 33.3 µM; note: in the data most compounds retested in dose-response had high values
T2 sequence (whole entry): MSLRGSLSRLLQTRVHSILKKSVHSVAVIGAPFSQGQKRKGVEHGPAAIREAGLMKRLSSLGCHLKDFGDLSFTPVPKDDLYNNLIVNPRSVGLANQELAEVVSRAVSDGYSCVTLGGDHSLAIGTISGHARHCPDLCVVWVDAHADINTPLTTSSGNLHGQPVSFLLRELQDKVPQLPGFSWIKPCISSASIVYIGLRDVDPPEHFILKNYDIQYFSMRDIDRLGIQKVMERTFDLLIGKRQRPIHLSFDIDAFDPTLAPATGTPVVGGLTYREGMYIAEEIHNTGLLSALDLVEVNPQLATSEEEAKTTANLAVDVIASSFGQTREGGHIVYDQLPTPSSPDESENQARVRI

[6] = biological target: T3, Proteasome subunit beta (Trypanosoma cruzi) (UniProt O96673); test: Trypanosoma cruzi proteasome chymotrypsin-like activity (TcProtChymo) assay.; note: in the data most compounds retested in dose-response had high values; format: functional; conditions: 9.37 µM
T3 sequence (whole entry): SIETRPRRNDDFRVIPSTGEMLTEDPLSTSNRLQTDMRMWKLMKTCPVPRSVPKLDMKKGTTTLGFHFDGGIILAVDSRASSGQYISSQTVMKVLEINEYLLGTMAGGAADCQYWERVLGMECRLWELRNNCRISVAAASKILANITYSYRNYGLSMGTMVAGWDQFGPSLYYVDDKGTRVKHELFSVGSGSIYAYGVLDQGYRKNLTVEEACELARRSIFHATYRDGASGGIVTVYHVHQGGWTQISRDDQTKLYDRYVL

Homo sapiens = species on record: Homo sapiens; test: To identify inhibition of the IFN signalling (Jak-Stat) pathway via expression of an eGFP reporter gene under the control of an IFN-stimulated response element (ISRE) containing MxA promoter.; format: functional; conditions: 30 µM
[7] = biological target: T4, Tyrosyl-tRNA synthetase, putative (Trypanosoma cruzi (strain CL Brener)) (UniProt Q4DSP6); test: Trypanosoma cruzi tyrosyl tRNA synthetase (TcYRS) _High Tyrosine SOP; format: functional; conditions: 30 µM; note: in the data most compounds retested in dose-response had high values
T4 sequence (whole entry): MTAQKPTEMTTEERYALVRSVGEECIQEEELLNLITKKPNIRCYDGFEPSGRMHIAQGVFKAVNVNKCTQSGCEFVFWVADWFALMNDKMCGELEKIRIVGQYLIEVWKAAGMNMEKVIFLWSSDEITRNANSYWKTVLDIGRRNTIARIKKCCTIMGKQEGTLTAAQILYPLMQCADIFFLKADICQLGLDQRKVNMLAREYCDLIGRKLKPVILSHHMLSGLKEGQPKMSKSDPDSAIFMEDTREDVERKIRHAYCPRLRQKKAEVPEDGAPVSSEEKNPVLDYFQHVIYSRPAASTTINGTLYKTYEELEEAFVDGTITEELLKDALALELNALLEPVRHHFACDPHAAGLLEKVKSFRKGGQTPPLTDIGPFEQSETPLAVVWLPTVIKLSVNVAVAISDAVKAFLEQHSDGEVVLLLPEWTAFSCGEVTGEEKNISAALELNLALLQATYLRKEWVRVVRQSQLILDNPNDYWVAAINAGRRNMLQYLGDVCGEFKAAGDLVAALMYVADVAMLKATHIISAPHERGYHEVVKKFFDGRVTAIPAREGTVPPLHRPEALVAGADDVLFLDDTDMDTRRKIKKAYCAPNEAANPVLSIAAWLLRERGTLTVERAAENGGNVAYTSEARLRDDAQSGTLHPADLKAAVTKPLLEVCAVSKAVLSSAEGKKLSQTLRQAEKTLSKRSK

[8] = biological target: T4, Tyrosyl-tRNA synthetase, putative (Trypanosoma cruzi (strain CL Brener)); test: Trypanosoma cruzi tyrosyl tRNA synthetase (TcYRS) SOP; format: functional; conditions: 30 µM
[9] = biological target: Chromo domain-containing protein 1 (Saccharomyces cerevisiae (strain ATCC 204508 / S288c) (Baker's yeast)) (UniProt P32657); test: ScCHD-1 Enzyme Inhibition Assay; format: functional; conditions: 30 µM; note: in the data most compounds retested in dose-response had high values
Chromo domain-containing protein 1 (Saccharomyces cerevisiae (strain ATCC 204508 / S288c) (Baker's yeast)), sequence (P32657 whole entry, the tested form may be a part): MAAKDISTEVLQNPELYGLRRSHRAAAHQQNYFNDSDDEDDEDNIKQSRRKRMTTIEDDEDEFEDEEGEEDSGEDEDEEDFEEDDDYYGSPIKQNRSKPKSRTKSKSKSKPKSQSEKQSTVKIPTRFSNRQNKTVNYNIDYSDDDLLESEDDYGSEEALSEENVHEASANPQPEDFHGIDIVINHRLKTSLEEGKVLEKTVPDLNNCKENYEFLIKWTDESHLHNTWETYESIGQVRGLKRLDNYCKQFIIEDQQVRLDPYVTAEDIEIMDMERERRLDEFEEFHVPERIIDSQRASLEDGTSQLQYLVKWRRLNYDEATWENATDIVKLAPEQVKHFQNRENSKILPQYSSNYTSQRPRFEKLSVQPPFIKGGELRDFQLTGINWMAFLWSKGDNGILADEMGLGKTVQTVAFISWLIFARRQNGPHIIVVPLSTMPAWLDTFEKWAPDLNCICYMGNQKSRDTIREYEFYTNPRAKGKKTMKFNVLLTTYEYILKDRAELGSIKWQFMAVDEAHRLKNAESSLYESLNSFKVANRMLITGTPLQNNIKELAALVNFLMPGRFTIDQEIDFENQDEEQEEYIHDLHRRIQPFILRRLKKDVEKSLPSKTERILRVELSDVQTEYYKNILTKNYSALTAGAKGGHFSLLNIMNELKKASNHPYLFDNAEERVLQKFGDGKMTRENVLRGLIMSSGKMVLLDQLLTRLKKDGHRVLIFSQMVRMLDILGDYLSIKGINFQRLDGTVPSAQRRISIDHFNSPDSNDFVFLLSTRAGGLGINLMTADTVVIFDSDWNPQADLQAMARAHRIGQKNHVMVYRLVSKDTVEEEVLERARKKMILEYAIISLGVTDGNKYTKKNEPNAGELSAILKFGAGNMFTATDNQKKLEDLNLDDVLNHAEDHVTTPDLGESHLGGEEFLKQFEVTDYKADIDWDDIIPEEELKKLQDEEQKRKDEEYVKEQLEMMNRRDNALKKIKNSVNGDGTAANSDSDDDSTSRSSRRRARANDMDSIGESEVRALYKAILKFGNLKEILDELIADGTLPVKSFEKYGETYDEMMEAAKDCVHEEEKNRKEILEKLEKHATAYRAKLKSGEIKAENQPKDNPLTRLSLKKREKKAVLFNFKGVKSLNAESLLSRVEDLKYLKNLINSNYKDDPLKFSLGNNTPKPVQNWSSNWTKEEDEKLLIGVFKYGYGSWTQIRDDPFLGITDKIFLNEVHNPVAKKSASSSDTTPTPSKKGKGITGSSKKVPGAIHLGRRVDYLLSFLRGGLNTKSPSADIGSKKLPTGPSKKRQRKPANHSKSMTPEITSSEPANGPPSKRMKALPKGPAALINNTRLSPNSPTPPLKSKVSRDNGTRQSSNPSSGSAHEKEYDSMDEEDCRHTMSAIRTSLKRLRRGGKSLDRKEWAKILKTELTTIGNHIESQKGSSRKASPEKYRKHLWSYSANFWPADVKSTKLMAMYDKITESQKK

Protein translocase subunit SecA (Escherichia coli (strain K12)), sequence (P10408 whole entry): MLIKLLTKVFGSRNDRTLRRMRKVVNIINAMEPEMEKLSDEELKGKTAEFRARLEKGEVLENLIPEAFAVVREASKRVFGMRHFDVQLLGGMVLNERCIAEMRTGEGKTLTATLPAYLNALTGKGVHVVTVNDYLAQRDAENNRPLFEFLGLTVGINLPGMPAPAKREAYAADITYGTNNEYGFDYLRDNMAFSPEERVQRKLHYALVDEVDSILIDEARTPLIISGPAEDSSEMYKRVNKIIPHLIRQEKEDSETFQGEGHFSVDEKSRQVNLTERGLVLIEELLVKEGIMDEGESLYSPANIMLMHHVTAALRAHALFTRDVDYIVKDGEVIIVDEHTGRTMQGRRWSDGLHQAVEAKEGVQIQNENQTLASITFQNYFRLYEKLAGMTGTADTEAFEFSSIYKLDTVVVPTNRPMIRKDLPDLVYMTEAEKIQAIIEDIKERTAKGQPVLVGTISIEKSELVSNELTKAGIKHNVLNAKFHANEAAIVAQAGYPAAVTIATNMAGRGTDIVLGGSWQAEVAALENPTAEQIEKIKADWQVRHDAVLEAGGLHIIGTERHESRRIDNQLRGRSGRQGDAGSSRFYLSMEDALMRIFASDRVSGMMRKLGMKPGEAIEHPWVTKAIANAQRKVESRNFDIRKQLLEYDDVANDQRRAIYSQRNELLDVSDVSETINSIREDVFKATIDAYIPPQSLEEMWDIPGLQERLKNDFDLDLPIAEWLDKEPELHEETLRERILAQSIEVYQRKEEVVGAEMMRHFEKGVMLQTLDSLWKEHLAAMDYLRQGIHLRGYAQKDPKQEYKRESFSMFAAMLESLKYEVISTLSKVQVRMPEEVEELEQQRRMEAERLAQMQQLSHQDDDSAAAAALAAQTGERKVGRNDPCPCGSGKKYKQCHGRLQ

SMILES | Percent Effect [1] [%] | Percent Effect [2] [%] | Percent Effect [3] [%] | Percent Effect [4] [%] | Percent Effect (Trypanosoma cruzi) [%] | Percent Effect [5] [%] | Percent Effect [6] [%] | Percent Effect (Homo sapiens) [%] | Percent Effect [7] [%] | Percent Effect [8] [%] | Percent Effect [9] [%]
CC(NCc1cccnc1)c1ccc(OCC(=O)NC2CC2)cc1 (configuration not stated) | -4.57 | 1.27 | 10.2 | 0.488 | -2.15 | -0.215 | 12.2 | -0.549 | -2.08 | -2.53 | 4.29
CCN(CC)Cc1cn2c(n1)CN(C(=O)c1cnccn1)CC2 | -2.54 | 10.8 | 3.85 | -1.54 | -3.62 | 6.69 | 19.9 | -5.71 | 3.24 | 7.69 | 0.514
O=C(CCCn1cncn1)NC1(c2ccccc2)CCC1 | -7.52 | 7.79 | 1.86 | 8.16 | -6 | -11 | 13.6 | 15.5 | 3.23 | 11.1 | -1
Cn1ncc2c(=O)[nH]c(CN3CCCC3CC3CCCCC3)nc21 (configuration not stated) | -1.58 | 21.1 | -3.55 | 4.78 | 3.83 | 0.719 | 6.85 | 17.1 | 6.4 | 25.9 | -8.17
COc1cccc2cc(CNC(=O)N3CCCC(O)C3)oc12 (configuration not stated) | -6.3 | -2.53 | -3.54 | 1.57 | 8.59 | -3.8 | 1.39 | 6.63 | 3.45 | 8.86 | -5.74
O=C(O)CC1CN(Cc2ccccc2)CCO1 (configuration not stated) | -6.06 | 5.41 | 5.19 | -3.59 | -5.27 | 2.08 | 14.3 | 6.89 | 8.91 | 8.54 | -5.29
CC(C)Nc1nc(N2CCOCC2)nc2c1CN(CC(=O)N(C)C)CC2 | -9.2 | 0 | 6.79 | -0.0149 | -0.591 | 1.17 | -5.37 | 15.8 | -1.06 | -3.85 | -5.05
CN(Cc1nc(-c2ccco2)no1)C1CCCN(c2cccnn2)C1 (configuration not stated) | -1.52 | 20.2 | -5.85 | -5.93 | 2.17 | 1.14 | 16.1 | 11.9 | 6.4 | 21.5 | -10.1
Cc1ccc(C(=O)CCC(=O)N2CCC(c3nncn3C)CC2)cc1 | -8.28 | 15.6 | -6.09 | 19.9 | 5.24 | 1.78 | 11.3 | 9.84 | 5.83 | 24.4 | -1.85
CCN(CC1CCCO1)C(=O)Nc1ccc(F)cc1OC (configuration not stated) | -3.45 | 17.7 | -6.96 | 10.6 | 6.14 | 3.8 | 4.5 | -28.1 | 4.43 | 16.5 | -7.51
O=C(NCc1ccccc1CN1CCC(O)CC1)Nc1cccnc1 | -1.42 | -5.41 | -1.33 | 2.18 | 0.193 | 2.38 | 8.79 | -8.19 | 1.59 | -2.44 | -1.85
Cn1cnnc1C1CCCN(C(=O)NCCNc2ccccn2)C1 (configuration not stated) | -5.92 | 18.2 | 3.59 | 4.46 | 0.881 | 6.53 | 9.78 | 4.54 | 7.62 | 18.8 | -9.77
Cc1ccc(S(=O)(=O)NC(=O)c2c(C)noc2C(C)C)cc1C | -2.23 | 10.5 | -4.09 | 2.28 | 1.07 | -3.55 | 10.6 | -1.83 | 3.19 | 10.4 | -1.79
Cc1cc(C)n(CC2CCCN2C(=O)c2ccc3c(c2)OCO3)n1 (configuration not stated) | -1.47 | 6.33 | 1.3 | -3.57 | 2.15 | -1.5 | 8.75 | 1.15 | 2.08 | 2.53 | 0.284
O=C(CCn1ccc2cc(Br)ccc21)NCc1ccc(C(=O)O)cc1 | -5.12 | 2.63 | 11.6 | 0.438 | -3.02 | -3.55 | 16.2 | 10.9 | -6.38 | -10.4 | -1.59
COc1cccc(S(=O)(=O)NC(=O)COc2c(C)cccc2C)c1 | -5.17 | 7.79 | -10.1 | -4.14 | -2.81 | 2.13 | 6.08 | 10.3 | 0 | 12.2 | -4.1
CC1CCc2nc(O)c(C(=O)NCCN(C)C)cc2C1 (configuration not stated) | -6.34 | 4 | -0.0231 | 6.09 | 1.38 | -6.51 | 14.8 | -2.83 | 1.06 | 2.56 | -5.39
Cn1ncc2c1C(COCC1CC1)CN(Cc1ccoc1)C2 (configuration not stated) | -1.65 | 18.9 | 1.61 | -6.93 | 2.83 | 9.87 | 23.8 | 27.7 | 5.41 | 20.5 | 2.77
CC(=O)N1CCN(C(=O)NCc2csc(Br)c2)CC1 | -7.09 | 2.7 | 4.94 | 5.56 | 0.0929 | -0.554 | -3.77 | 6.02 | 7.92 | 1.22 | -0.334
CCN(c1ccc(C(=O)NCCCN2CCOCC2)cc1)S(=O)(=O)CC | -3.73 | 10.5 | -2.83 | -8.52 | -6.33 | 2.37 | 15.8 | -2.55 | -1.06 | -2.6 | -5.76
CN(CCN1CCCCC1)C(=O)c1cc(CN2CCOCC2)on1 | -2.82 | 8.22 | -18.2 | -4.57 | 2.74 | 1.82 | 21.8 | -8.25 | 7.53 | 20 | -3.28
Cn1c2c(ccc1=O)CC(NS(C)(=O)=O)CC2 (configuration not stated) | -7.68 | 5.33 | 5.05 | -7.17 | -1.97 | -0.233 | -1.15 | 20.7 | 2.13 | -3.85 | -1.57
